Experimental data taken from PubChem BioAssay (NCATS).
Inconclusive results are not listed. For some assays here: Measured potencies and affinities stand elsewhere. Activity calls are given as the source filed them. Unless noted, no rule for the calls is given here.

Tests used:
[1] = Ebola virus entry assay, green fluorescence channel
[2] = Ebola virus entry assay, blue channel fluorescence
[3] = Ebola virus entry assay, ratio channel
[4] = Ebola virus entry assay, green channel fluorescence
[5] = Ebola virus entry assay, reporter ratio channel; Channel type: primary
[6] = Ebola virus entry assay, blue channel (ratio component)
[7] = qHTS assay for measurement of the activity of small molecule inhibitors on Zika virus induced Caspase-3 activity in human iPSC derived neural progenitor cells (hNPCs) (AID 1224857; active = well fitted inhibition curve with a large enough effect; also: % of control where 0% means no effect; nearly all actives have a fitted effect of over 65% in size); conditions: hNPCs ZIKV-induced caspase-3/7, Caspase-Glo luminescence, 6 h; series mostly up to 45.7 µM
In short: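 In medium with heparin 2 ug/ml and cyclopamine 2 uM, hNPCs (350 cells/well) received compound for one hour and then Zika virus at 2 FFU/cell; caspase activity was measured by Caspase-Glo 3/7 luminescence 6 h post-infection.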

[8] = qHTS assay for measurement of the activity of small molecule inhibitors on Zika virus induced Caspase-3 activity in human astrocytoma cells (AID 1224859; active = well fitted inhibition curve with a large enough effect;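 also: plate controls were ZIKV-infected untreated cells for no effect and uninfected cells for full effect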); conditions: SNB-19 ZIKV-induced caspase-3/7, luminescence, 6 h; series mostly up to 45.7 µM
In short: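 A cell-based luminescent caspase-3/7 assay used SNB-19 cells infected with ZIKV (2 FFU/cell) for 6 h following 1 h compound pretreatment.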
For efficacy in this document: 0% is about no effect.

CCOC(=O)c1ncn2c1CN(C)C(=O)c1c(I)cccc1-2
inactive: efficacy [1] 19.2% | outcome [2] | outcome [3] | outcome [4] | outcome [5] | outcome [6] | Potency [7] | outcome [8]

C/C(=N/NC(=O)c1ccncc1)C(=O)O
inactive: efficacy [1] -27.5% | outcome [2] | outcome [3] | outcome [4] | outcome [5] | outcome [6]

C[C@]12CC[C@H]3[C@@H](CCC4=CC(=O)CC[C@@]43C)[C@@H]1CC[C@@H]2C(=O)O
inactive: efficacy [1] -23.5% | outcome [2] | outcome [3] | outcome [4] | outcome [5] | outcome [6] | Potency [7] | outcome [8]

O=C1c2ccccc2C(=O)C1c1ccccc1
inactive: efficacy [1] 13.2% | outcome [2] | outcome [3] | outcome [4] | outcome [5] | outcome [6]

C[C@]12C=CC(=O)C=C1CC[C@@H]1[C@@H]2CC[C@@]2(C)[C@H]1CC[C@]2(C)O
inactive: efficacy [1] -14% | outcome [2] | outcome [3] | outcome [4] | outcome [5] | outcome [6] | Potency [7] | outcome [8]

Cc1ccc(Nc2c(F)cccc2Cl)c(CC(=O)O)c1
inactive: efficacy [1] -7.19% | outcome [2] | outcome [3] | outcome [4] | outcome [5] | outcome [6]

NC(N)=NCCC[C@H](N)C(=O)O
inactive: efficacy [1] -16.3% | outcome [2] | outcome [3] | outcome [4] | outcome [5] | outcome [6]

COc1cccc2c1C(=O)c1c(O)c3c(c(O)c1C2=O)C[C@@](O)(C(=O)CO)C[C@@H]3O[C@H]1C[C@H](N)[C@H](O[C@@H]2CCCCO2)[C@H](C)O1
inactive: efficacy [1] 15.3% | outcome [2] | outcome [3] | outcome [4] | outcome [5] | outcome [6]

O=c1[nH]c2cc(Cl)ccc2n1C1CCNCC1
inactive: efficacy [1] 11.1% | outcome [2] | outcome [3] | outcome [4] | outcome [5] | outcome [6] | Potency [7] | outcome [8]

N[C@@H](Cc1ccc(O)cc1)C(=O)O
inactive: efficacy [1] 37.7% | outcome [2] | outcome [3] | outcome [4] | outcome [5] | outcome [6]

O=C1c2cccc(O)c2C(=O)c2c(O)cccc21
inactive: efficacy [1] -10.2% | outcome [2] | outcome [3] | outcome [4] | outcome [5] | outcome [6]

CC(NC(CCc1ccccc1)C(=O)O)C(=O)N1C(=O)N(C)CC1C(=O)O (stereo not given)
inactive: efficacy [1] -14.7% | outcome [2] | outcome [3] | outcome [4] | outcome [5] | outcome [6]

Nc1ccc(C(=O)NCC(=O)O)cc1
inactive: efficacy [1] 34% | outcome [2] | outcome [3] | outcome [4] | outcome [5] | outcome [6]

N#Cc1nn(-c2c(Cl)cc(C(F)(F)F)cc2Cl)c(N)c1S(=O)C(F)(F)F (stereo not given)
inactive: efficacy [1] 9.5% | outcome [2] | outcome [3] | outcome [4] | outcome [5] | outcome [6] | Potency [7] | outcome [8]

O=S1(=O)OC(c2ccc(O)cc2)(c2ccc(O)cc2)c2ccccc21
inactive: efficacy [1] 19.3% | outcome [2] | outcome [3] | outcome [4] | outcome [5] | outcome [6]

Cc1cccc(C)c1NC(=O)C(C)N (stereo not given)
inactive: efficacy [1] -28.5% | outcome [2] | outcome [3] | outcome [4] | outcome [5] | outcome [6]

COc1cc(CC#N)cc(OC)c1OC
inactive: efficacy [1] -13.1% | outcome [2] | outcome [3] | outcome [4] | outcome [5] | outcome [6] | Potency [7] | outcome [8]

OC[C@H]1O[C@@H](OCCc2ccc(O)cc2)[C@H](O)[C@@H](O)[C@H]1O
inactive: efficacy [1] -19% | outcome [2] | outcome [3] | outcome [4] | outcome [5] | outcome [6]

OCC(CO)N[C@H]1C[C@](O)(CO)[C@@H](O)[C@H](O)[C@H]1O
inactive: efficacy [1] -14.7% | outcome [2] | outcome [3] | outcome [4] | outcome [5] | outcome [6]

C[C@]12CC[C@H]3[C@@H](CC=C4C[C@@H](O)CC[C@@]43C)[C@@H]1CC[C@@H]2O
inactive: efficacy [1] -35.9% | outcome [2] | outcome [3] | outcome [4] | outcome [5] | outcome [6] | Potency [7] | outcome [8]

CCOC(=O)[C@@](C)(N)Cc1ccc(O)c(O)c1
inactive: efficacy [1] 38.1% | outcome [2] | outcome [3] | outcome [4] | outcome [5] | outcome [6]

FC(F)(F)C(Cl)Br (stereo not given)
inactive: efficacy [1] 31.6% | outcome [2] | outcome [3] | outcome [4] | outcome [5] | outcome [6]

COc1cc(N)c(Cl)cc1C(=O)NC1CN2CCC1CC2 (stereo not given)
inactive: efficacy [1] -20.5% | outcome [2] | outcome [3] | outcome [4] | outcome [5] | outcome [6] | Potency [7]

NNc1nnc(NN)c2ccccc12
inactive: efficacy [1] -13% | outcome [2] | outcome [3] | outcome [4] | outcome [5] | outcome [6]

Oc1ccc(O)cc1
inactive: efficacy [1] 16.5% | outcome [2] | outcome [3] | outcome [4] | outcome [5] | outcome [6]

CCCCC1C(=O)NC(=O)N(C2CCCCC2)C1=O (stereo not given)
inactive: efficacy [1] 18.4% | outcome [2] | outcome [3] | outcome [4] | outcome [5] | outcome [6] | Potency [7] | outcome [8]

C/C=C/c1ccc(OC)cc1
inactive: efficacy [1] -25.2% | outcome [2] | outcome [3] | outcome [4] | outcome [5] | outcome [6]

O=C(O)c1cccc(-c2noc(-c3ccccc3F)n2)c1
inactive: efficacy [1] 13.1% | outcome [2] | outcome [3] | outcome [4] | outcome [5] | outcome [6]
